# The list is not random: actives were taken first. Their share in the collection is about 4.3%.
# CHOP inh: CHOP inhibition in unfolded protein response. inhibition, % at 10 µM. CHO-K1 CHOP-promoter luciferase, tunicamycin-induced, 15-18 h. 220,000 tested, 3.8% active;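 active = compounds that reduced the stress-induced luciferase reporter signal by more than about 70% of percent inhibition, limit read from the data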;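 note: 0% = tunicamycin plus vehicle and 100% = wells without tunicamycin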
# TRPM1 prom inh: reduces MITF-dependent TRPM1 promoter luciferase signal; inhibition, % at 12.5 µM; AID 488899; SK-MEL-5 TRPM1 promoter luciferase, 24 h; 330,000 tested, 0.83% active;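 active = mean inhibition across replicates of 60% or more, whatever share of single replicates reaches that level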
# Peg3 prom inh: Peg3 promoter activity inhibition; HeLa PEG-Prom luciferase reporter, luminescence, overnight; inhibition, % at 20 µM; 360,000 tested, 1.7% active; AID 588405;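 active = inhibition of at least 50% at 20 µM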
# KKLEB tox: CF airway cell cytotoxicity counter-screen; KKLEB CF airway cells viability, ATPlite luminescence, overnight; active compounds read low; cells stimulated with P. aeruginosa culture filtrate; activity change (cytotoxicity), % at 5 µM; 360,000 tested, 0.36% active;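 active = corrected activity change at or below -50% at 5 µM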
# CF NFkB inh: inhibitors of cystic fibrosis induced NF-kB. KKLEB NF-kB-GFP reporter, PAF-induced, GFP fluorescence overnight. inhibition, % at 5 µM. 360,000 tested, 0.86% active. AID 588850;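 active = at least 50% inhibition at 5 µM, scaled per plate between neutral and stimulator controls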;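 note: PAF is a Pseudomonas aeruginosa culture filtrate used as stimulus; plate controls were PAF-stimulated DMSO wells for no effect and unstimulated DMSO wells for full effect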
# HIF-2a inh: inhibitors of HIF-2a; 786-0 RCC cells HIF-2a reporter, luciferase luminescence, overnight; inhibition, % at 18.8 µM; 360,000 tested, 0.72% active;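 active = inhibition of the luminescence signal of 40% or more relative to plate controls, in a single-dose primary screen at 18.75 µM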
# CF NFkB conf: confirmation of cystic fibrosis induced NF-kB inhibitors; shares compounds with CF NFkB inh; KKLEB CF airway cells, PAF-induced NF-kB-GFP fluorescence, overnight; inhibition, % at 5 µM; 1,300 tested, 64% active; in the data active = inhibition above about 40%;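 note: stimulus PAF is a Pseudomonas aeruginosa filtrate and not platelet activating factor; plate controls were DMSO wells with stimulus for no effect and unstimulated DMSO wells for full effect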
# The depositor's hits bear a star; · = no result given.
SMILES,CHOP inh,TRPM1 prom inh,Peg3 prom inh,KKLEB tox,CF NFkB inh,HIF-2a inh,CF NFkB conf
CCN1C(=O)[C@H]2[C@@H](c3ccc(C(F)(F)F)cc3)N[C@]3(CCCN(Cc4ccc(Cl)cc4)C3=O)[C@H]2C1=O,·,·,-6,-12,-17,5,·
Cc1ccc(S(=O)(=O)ON=C2CCN(S(=O)(=O)c3ccccc3)CC2)cc1,-12,-3,-4,0,3,11,·
COC(=O)c1cc2nc(-c3ccc(C)cc3)cc(C(F)(F)F)n2n1,-24,-4,3,21,-4,23,·
O=C(CN1C(=O)CCC1=O)Nc1nc(-c2nc3ccccc3s2)cs1,12,-87,-251,0,71*,-260,92*
CCOC(=O)c1sc(NC(=O)c2cccc(S(=O)(=O)N3CCc4ccccc43)c2)c(C#N)c1C,95*,22,40,-32,61*,-16,66*
Cc1ccc(S(=O)(=O)Nc2ccc3c(c2)C(=O)c2ccccc2-3)cc1,·,·,14,0,-12,1,·
Cc1ccc(C)c(N2CCN(C(=S)Nc3ccc4nc(N5CCOCC5)cc(C)c4c3)CC2)c1,-11,4,-5,1,12,-31,·
O=c1cc(N2CCC3(CC2)OCCO3)[nH]c(=O)n1C1CCCCC1,-23,-7,-50,2,-13,-63,·
COc1ccc2[nH]c3c(c2c1)CCNC3=O,·,19,0,-6,52*,-20,83*
Cc1ccc(-c2cc(C(F)F)nc(S(C)(=O)=O)n2)cc1,-148,34,98*,-33,51*,10,-66
CCCCN(CCCC)c1ncnc2nc[nH]c12,54,-3,6,-19,53*,34,70*
Nc1c(Cl)c(Cl)nc(C(=O)N/N=C/c2cccnc2)c1Cl,24,·,-7,-8,51*,4,40
C[C@@H]1CN([C@H](C)CO)C(=O)c2cc(NC(=O)Nc3ccc(C(F)(F)F)cc3)ccc2O[C@H]1CN(C)S(=O)(=O)c1ccc(Cl)cc1,·,20,23,-6,64*,0,70*
COC(=O)N1C(=O)[C@@](c2ccccc2)(C2CCCCC2)N1C(=O)OC,·,21,84*,-24,66*,24,49*
COc1ccc(-c2ccc(CN3C(CC(C)C)C(=O)N(Cc4cn(Cc5ccco5)nn4)CCS3(=O)=O)cc2)cc1 (stereo not given),·,·,19,-9,57*,17,36
C=C(c1ccc2nc(NC(=O)OC)[nH]c2c1)c1cccs1,·,-11,-177,-14,62*,-198,96*
N#Cc1cn(CCOc2ccc(F)cc2)c2ccccc12,55,-22,-50,-13,15,-55,·
Cc1oc(-c2cccs2)cc1C(=O)N1CCCC(C)(C(=O)O)C1 (stereo not given),·,·,-9,7,-22,-1,·
CCOc1ccc(NC(=O)CN(C)S(=O)(=O)c2ccc3c(c2)CCC(=O)N3)cc1,9,-6,14,10,3,3,·
CS(=O)(=O)Nc1ccc(-c2cnc3cccnn23)cc1,·,·,-5,-1,60*,-29,71*
CN1CCC(OC(=O)c2cc3cc(Cl)cc(Cl)c3oc2=O)CC1,·,-3,40,6,54*,25,82*
CCOCCCNC(=S)NCCCNc1nc2c(C)cc(C)cc2cc1C#N,3,-4,-15,-22,-11,-28,·
Cc1ccc(Cl)cc1-c1cc(C(=O)NCc2cc(C(F)(F)F)cc(C(F)(F)F)c2)[nH]n1,·,·,40,-31,59*,-29,63*
Cn1c(Oc2ccc(Cl)cc2)c(C=O)c2ccccc21,63,24,37,-16,51*,31,70*
O=C1N(c2ccccc2C(F)(F)F)O[C@@]1(c1ccccc1)C1CCCCC1,·,19,57*,-15,65*,3,60*
SMILES,CHOP inh,TRPM1 prom inh,Peg3 prom inh,KKLEB tox,CF NFkB inh,HIF-2a inh,CF NFkB conf
Cc1nc2c(O)c3c(c(O)c2nc1C)C1C=CC3CC1,·,63*,93*,-34,83*,-4,85*
CC(C)CC1NC(=S)N(Cc2ccccc2)C1=O (stereo not given),17,5,99*,-17,58*,-11,10
O=C(N/N=C/c1ccccc1)c1ccc2c(c1)OCO2,·,-42,-106,5,-10,-126,·
CCOC(=O)C1=C(COC(=O)c2ccc(Cl)nc2)NC(=O)NC1C (stereo not given),·,2,11,3,-18,10,·
N#CCC(=O)N/N=C/c1cc([N+](=O)[O-])ccc1N1CCCC1,-2,-21,-57,-2,-106,6,·
COc1ccccc1-c1cc2nc(C)c(CCC(=O)NCc3ccc(F)cc3)c(C)n2n1,31,-5,8,9,9,35,·
Cc1ccc2cc(C(c3nnnn3Cc3ccccc3)N3CCc4ccccc43)c(=O)[nH]c2c1 (stereo not given),-14,7,28,4,0,3,·
CCc1nc2c(OCc3ccc(Cl)cc3Cl)cccn2c1N(C)C(=O)CC(C)C,·,·,37,-10,-26,-29,·
COc1ccc(/C=C/C(=O)c2ccc3c4c(cccc24)CC3)cc1,-34,-52,25,-42,16,-28,·
CN(C)CCCN(C(=O)c1ccc(S(=O)(=O)N2CCCCCC2)cc1)c1nc2c(F)cc(F)cc2s1,·,-5,-21,-3,11,-22,·
C[C@@H]1CC=C[C@H]2[C@H]1C(=O)N(Cc1ccccc1)[C@H]2c1cccc([N+](=O)[O-])c1,-5,-8,18,-21,56*,13,16
COc1ccc(Nc2cccc3ccccc23)cc1,·,-1,-11,-22,76*,-115,-4
C=CCN1c2ccccc2Sc2cnccc21,·,·,35,-11,80*,5,91*
Cc1ccc(-c2c3c(nc4sc(C(N)=O)c(N)c24)CCC3)cc1,18,4,-144,1,14,29,·
CC(C)C(=O)NC(c1cccc([N+](=O)[O-])c1)c1c(O)ccc2ccccc12 (stereo not given),15,-33,-51,5,5,-80,·
O=C(Oc1cc2oc(=O)cc(-c3ccccc3)c2cc1Cl)C1CCCCC1,65,-31,2,-17,64*,-4,87*
COc1cccc(OC)c1C(=O)Nc1sc2c(c1C(N)=O)CCN(Cc1ccccc1)C2,·,3,13,-10,-7,7,·
O=C(NCCc1ccccc1)c1coc(=O)c(Br)c1,·,-4,107*,4,69*,9,76*
Cc1[nH]nc2ncc(C(=O)c3ccccc3O)cc12,53,-1,26,-13,86*,10,94*
CC1(Cc2cccc(F)c2)C(=O)Nc2ccc(-c3cccnc3)cc21 (stereo not given),·,·,20,5,72*,15,66*
